# Screening data from PubChem BioAssay.
# Hits are enriched below; roughly 2.7% of the tested compounds scored in any of these assays.
# HIV Env fusion – HIV envelope-mediated fusion inhibition. HeLa-JRFL Env/CEM21 cell fusion, luciferase. inhibition, % at 12.3 µM. hit rate 1.1% among 360,000;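 active = mean replicate inhibition score of at least 50 and every replicate individually at or above 50; inconclusive = only one of the two criteria met; inactive = mean below 50 and not all replicates reaching 50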;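 also: 0% = plate neutral controls and 100% = maraviroc near 300 nM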
# MITF TRPM1 HTS – activators of MITF-driven TRPM1 promoter activity in SK-MEL-5 cells; SK-MEL-5 TRPM1-promoter luciferase, 24 h; % of positive control, neutral wells = 0; activation, % at 12.5 µM; hit rate 0.75% among 300,000;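 active = mean activation of at least 80% with every replicate also reaching 80%; inconclusive = mean reaches 80% but some replicate falls short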;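 also: 0% = neutral control wells and 100% = parthenolide positive control wells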
# Wnt bcat act – activators of Wnt/beta-catenin signaling; hit rate 1.2% among 300,000; AID 743398; activation, % at 9.35 µM; Wnt/beta-catenin reporter cell assay, activator, plate reader; in the data active = activation above about 30%, passing the limit was not always enough; inconclusive = no clear call, values can overlap the other calls;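 also: 0% = neutral control wells and 100% = positive control wells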
# CFTR F508del cor – CFTR F508del correction in bronchial cells; hit rate 0.36% among 350,000; activity (quench increase), % at 7.58 µM; AID 720511; CFBE cells, YFP halide quenching; stimulated with forskolin plus potentiator P3; % fluorescence drop versus neutral controls;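 active = mean added fluorescence quench of at least 8% versus neutral control, with both replicates also reaching 8%; inconclusive = only one of the mean or replicate conditions met; inactive = mean below 8% and not both replicates reaching 8%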;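 also: cells transiently co-express mutant CFTR-F508del with the halide-sensitive YFP; corrector assay measuring rescue of mutant channel to the surface after 24 h compound exposure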
# GSIS activator – primary screen for activators of insulin secretion dependent on glucose, INS-1E cells, GLuc reporter luminescence; INS-1E GLuc reporter insulin secretion, 2-3 h; AID 743287; activation, % at 16.6 µM; hit rate 0.61% among 370,000;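 active = lowest replicate activation of at least 40%, so every replicate reaches that level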;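 also: 0% = median of neutral control wells and 100% = median of IBMX positive control wells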
# * marks the source's active call; other numbers are inactive results; ? = inconclusive; . = no result given; [ ] = remark or other dose.
SMILES,HIV Env fusion,MITF TRPM1 HTS,Wnt bcat act,CFTR F508del cor,GSIS activator
COc1cc(/C=C(\CC(=O)O)c2nc3ccccc3s2)ccc1OCC(=O)Nc1ccccc1F,-39,.,-3,18*,-5
CC(C)=C[C@H]1C[C@H](C)[C@H]2CC[C@H](C)c3c(O[C@@H]4OC[C@@H](O)[C@H](O)C4O)c(O)c(C)c1c32 (stereo not given in full),-11,-1,-6,0,122*
Oc1cccc(C=NNc2ccccn2)c1,-38,14,0,1,20
On1onc2c3cc(-c4ccccc4)nc3ccc21,.,-14,39*,4,3
COc1ccc2c(=O)c3ccccc3oc2c1,.,104*,2,-1,.
COc1ccc(CCn2c(C)cc(C(=O)CSc3nc(N)cc(=O)[nH]3)c2C)cc1,70*,-24,.,.,-30
CSc1ccccc1OCc1cc(C(=O)N[C@H]2CCCCNC2=O)no1,-42,96*,29,-2,36
O=C(N/N=C\c1ccc([N+](=O)[O-])s1)c1cncc(Br)c1,104*,-77,-4,3,9
N#Cc1ccc(-c2ccc(OCC(=O)Nc3cccnc3)cc2)cc1,59*,13,1,1,49
COc1ccc(Nc2nc3ccccc3n2C)cc1,-63,65,41*,0,8
COc1cc(NC(=O)c2cc3ccccc3cc2O)c(OC)cc1Cl,33,-34,-14,1,-21
C[C@@H]1CCCCO[C@@H](CN(C)S(=O)(=O)c2ccc(Cl)cc2)[C@H](C)CN([C@@H](C)CO)C(=O)c2cc(NS(=O)(=O)c3cn(C)cn3)ccc2O1,-3[16.7 µM],.,.,-1,-22
CC(C)CC(COCc1ccc(Cl)cc1)N1CCN(C(=O)c2cccc(C(F)(F)F)c2)CCC1=O (stereo not given),-5,4,-7,1,-9
CCCn1c(C)cc(C(=O)CN2C(=O)c3ccccc3S2(=O)=O)c1C,67*,.,-14,-1,1
Cc1ccc(-c2nnnn2-c2ccc(C)cc2)cc1,14,10,0,0,34
CC(C)[C@H](NC(=O)c1ccco1)C(=O)NC12CC3CC(CC(C3)C1)C2,58*,2,0,2,7
CCNC(=O)NC(=O)COc1ccccc1C#N,.,93*,.,.,.
COc1ccc(-c2ccc([C@@H]3[C@@H](C#N)N(C(=O)NC4CCCC4)[C@H]3CO)cc2)cc1,24[16.7 µM],.,.,0,10
CN(C)CC(=O)N[C@H]1CC[C@H](CC(=O)NCc2ccc(Cl)cc2)O[C@@H]1CO,-11[16.7 µM],.,.,-2,2
CCOC(=O)c1csc(-c2ccc(OC)c(OC)c2)n1,-20,32,6,6,50*
CCOc1cc(-c2cn(S(=O)(=O)c3cccc4nsnc34)nc2N)cc(OCC)c1OCC,66*,0,.,.,-26
O=C(CNc1ccc2ccccc2c1)N/N=C/c1ccc(OC(=O)/C=C/c2ccco2)cc1,9,-7,51*,0,-4
C[C@@H]1CN([C@H](C)CO)C(=O)c2cc(NC(=O)Nc3ccc4c(c3)OCO4)ccc2O[C@@H](C)CCCCO[C@H]1CN(C)Cc1ccccc1,-6[16.7 µM],.,.,-2,-21
O=[N+]([O-])c1ccc(NN=Cc2ccccc2O)nc1,-61,3,-8,-1,.
Cc1ccc(NC(=O)Cn2nnc(-c3ccc4c(c3)OCO4)n2)cc1F,6,4,0,1,-1
SMILES,HIV Env fusion,MITF TRPM1 HTS,Wnt bcat act,CFTR F508del cor,GSIS activator
Cc1ccc(OCc2cc(C(=O)N3CCC(Oc4cccnc4)CC3)no2)cc1C,2,13,5,0,-37
O=C(COC(=O)Cc1ccsc1)Nc1cccc(Cl)c1,-3,1,1,0,-2
CCSc1nnc(Nc2ccc(C)cc2)s1,-61,89*,.,.,9
COc1ccc(C(C)=O)cc1COC(=O)CCC(=O)c1cccs1,-1,-8,12,-2,44*
Cc1ccc(NC(=O)CN(C)C(=O)COc2cccc3cccnc23)cc1,22,-19,.,.,40*
CCC(=O)N1[C@H](CO)[C@H](c2ccc(-c3ccccc3OC)cc2)[C@H]1CNC(C)=O,.,.,.,-3,-7
CC(=O)OCCn1c2nc(=O)[nH]c(=O)c-2nc2cc(C)c(C)cc21,3,.,-1,18*,-4
O=[N+]([O-])c1cc(Cl)ccc1-c1nc(-c2ccncc2)no1,-41,-1,7,1,-2
C[C@@H]1CN([C@@H](C)CO)C(=O)Cc2cc(NC(=O)c3ccncc3)ccc2O[C@@H]1CN(C)Cc1ccc(Cl)c(Cl)c1,-22[16.7 µM],.,.,5,-22
C/C(=N\NC(=O)c1ccc2ccccc2c1)c1cccs1,-152,38,41*,-1,11
O=C(Nc1ccc2c(c1)OCCO2)C(c1ccncc1)n1c(=O)c(-c2cc3ccccc3[nH]2)nc2ccccc21 (stereo not given),43,.,53*,3,-35
Nc1ccc(S(=O)(=O)Nc2nccc(/C=C/c3cccc(Br)c3)n2)cc1,-3,-9,-5,0,-2
CN1C(=O)c2cc(NC(=O)c3ccc(F)c(F)c3)ccc2OC[C@H]2O[C@H](CC(=O)N3CCOCC3)CC[C@@H]21,-5[16.7 µM],.,.,7,-3
COc1cccc(NC(=O)N[C@H]2CC[C@H](CC(=O)NCc3ccccn3)O[C@H]2CO)c1,-10[16.7 µM],.,.,-2,9
O=C(Nc1nccs1)[C@H]1[C@H](CO)[C@H]2Cn3c(cccc3=O)[C@H]2N1C(=O)C1CCCC1,.,.,.,2,-9
O=C(Nc1nonc1NC(=O)c1cccs1)c1cccs1,5,-12,-1,-2,133*
COc1ccc(S(=O)(=O)N2C[C@H](O)COC[C@H]3O[C@@H](CC(=O)NCCN4CCCCC4)CC[C@@H]32)cc1,.,.,.,1,12
C[C@H](CO)N1C[C@H](C)[C@@H](CN(C)C(=O)C2CCCCC2)Oc2cc(Br)ccc2S1(=O)=O,16[16.7 µM],.,.,3,-12
C[C@@H](NC(=O)C[C@@H]1C=C[C@@H](NC(=O)C2CCOCC2)[C@@H](CO)O1)c1ccccc1,7[16.7 µM],.,.,-2,6
COc1ccc(/C=N/NC(=O)CCOc2ccccc2C)cc1OC,13,3,-1,.,53*
CCCc1cc(C(=O)Nc2ccc(CC)cc2)no1,-10,159*,39*,3,3
Cc1ccc2cc(NC(=O)c3cccc(F)c3)ccc2n1,-167,.,50*,-1,.
N#C/C(=C\c1ccc(N2CCCCC2)o1)C(N)=O,57*,-5,2,1,-2
C[C@@H]1CN([C@@H](C)CO)C(=O)c2cc(-c3ccc(C#N)cc3)cnc2O[C@H]1CN(C)Cc1cncnc1,-4[16.7 µM],.,.,2,6
COc1cccc(N/C=C/C(=O)c2ccc(Cl)cc2)c1,.,29,16,0,2
O=Cc1ccc(-c2cccc(C(=O)O)c2)o1,-17,8,4,-2,3
